# Screening results deposited in PubChem by The Scripps Research Institute Molecular Screening Center.
# Hits are enriched below; roughly 4.8% of the tested compounds scored in any of these assays.
# hgDAF-12 ag = H. glycines DAF-12 receptor agonists, primary screen, cell-based, luminescence, HEK293, GAL4 fusion, UAS-luciferase; activation, % at 6.8 µM; 370,000 compounds, 1.8% hits; AID 687014, 2013; HEK293 GAL4-hgDAF12 UAS-luciferase reporter, agonist luminescence; normalized to butyrate control; Nuclear hormone receptor DAF-12 (Heterodera glycines), GAL4 fusion;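 active = activation above a cutoff set at the mean of all screened compounds plus 3 SD, cut at about 10% in these data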;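 note: 0% = DMSO wells and 100% = sodium butyrate wells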
# SMARCA2 act = SMARCA2 (BRM) function activators, primary screen, cell-based, luminescence, high throughput; MG213 cells, MMTV-luciferase reporter, dexamethasone, overnight; activation, % at 9.1 µM; 370,000 compounds, 1% hits; in the data active = activation above about 7.8%;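 note: 0% = vehicle wells and 100% = reference activator wells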
# DAX1 inh-1 = DAX1 (NR0B1) inhibitors on StAR promoter, primary screen, cell-based, luminescence, SF-1 (NR5A1), full-length DAX-1; HEK293T StAR-luciferase reporter, SF-1/DAX-1 repression relief; inhibition, % at 6.8 µM; 370,000 compounds, 1.1% hits; AID 652010, 2013;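 active = inhibition above the mean over all tested compounds plus 3 SD, cut at about 3.6% in these data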;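 note: 0% = DAX-1 cells with DMSO and 100% = cells lacking DAX-1 with DMSO; higher inhibition means more luminescence from relief of DAX-1 repression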
# hcDAF12 agonist = H. contortus DAF-12 nuclear receptor activators, primary screen, cell-based, luminescence, HEK293, lit1-tk-luc reporter; AID 652067, 2013; HEK293 hcDAF-12 lit1-tk-luc reporter; 0% DMSO, 100% Δ7-dafachronic acid; activation, % at 6.8 µM; 370,000 compounds, 1.4% hits;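 active = activation above the mean of all tested compounds plus 3 SD, cut at about 5.5% in these data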;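 note: 100% = response to 3 µM Δ7-dafachronic acid high control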
# DAX1 inh-2 = DAX1 (NR0B1) inhibitors, primary screen, cell-based, HEK293, Gal4-DAX1, luciferase luminescence | HEK293 Gal4-DAX1 luciferase reporter | inhibition, % at 6.75 µM | 340,000 compounds, 0.99% hits | Nuclear receptor subfamily 0 group B member 1 (Homo sapiens), P51843;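 active = inhibition above the mean over all tested compounds plus 3 SD, cut at about 4.2% in these data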;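 note: 0% = DAX1-transfected cells with DMSO and 100% = empty-vector control cells with DMSO; inhibition shows as a rise in luminescence from relieved DAX1 repression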
# ssDAF12 agonist = S. stercoralis DAF-12 nuclear receptor activators, primary screen, cell-based, luminescence, HEK293, GRIP1 co-expression, lit1-tk-luc. Nuclear hormone receptor DAF-12 (Strongyloides stercoralis). HEK293 ssDAF-12/GRIP1 lit1-tk-luc reporter; % of 3 µM dafachronic acid response. activation, % at 6.8 µM. 370,000 compounds, 1% hits;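 active = activation above the mean over all tested compounds plus 3 SD, cut at about 0.9% in these data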;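 note: 0% = DMSO-only wells and 100% = 3 µM delta7-dafachronic acid wells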
# LXR ag = LXR agonists, Gal4 luciferase reporter, confirmation, counter-screen for hcDAF-12 agonist project, cell-based, luminescence, HEK293, H. contortus campaign. shares compounds with hcDAF12 agonist. HEK293 Gal4-LXR tk-luc reporter, 24 h; normalized: DMSO 0%, positive control 100%. activation, % at 6.8 µM. 3,400 tested, under 10 active. AID 743027, 2013;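 active = mean percent activation of the reporter above a cutoff set as the average over tested compounds plus their standard deviation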
# Target sequence (P55055 whole entry, looked up, the tested form may be a part): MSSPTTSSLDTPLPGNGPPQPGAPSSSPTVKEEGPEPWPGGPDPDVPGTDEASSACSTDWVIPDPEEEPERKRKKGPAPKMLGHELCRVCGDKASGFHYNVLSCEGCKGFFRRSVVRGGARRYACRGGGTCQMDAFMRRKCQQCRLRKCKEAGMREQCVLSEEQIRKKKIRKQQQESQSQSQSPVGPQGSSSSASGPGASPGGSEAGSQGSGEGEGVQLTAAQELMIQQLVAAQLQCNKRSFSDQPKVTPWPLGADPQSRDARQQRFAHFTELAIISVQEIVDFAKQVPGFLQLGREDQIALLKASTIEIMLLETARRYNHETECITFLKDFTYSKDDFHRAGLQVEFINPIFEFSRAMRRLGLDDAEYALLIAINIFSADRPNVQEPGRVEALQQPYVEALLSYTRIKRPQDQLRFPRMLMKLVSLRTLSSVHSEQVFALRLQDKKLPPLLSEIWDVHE
# hcDAF12 conf = H. contortus DAF-12 receptor agonists, confirmation, cell-based, luminescence, HEK293, lit1-tk-luc, triplicate; 3,400 compounds, 61% hits; HEK293 hcDAF-12 lit1-tk-luc reporter; % of Δ7-dafachronic acid response; activation, % at 6.8 µM; shares compounds with hcDAF12 agonist;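 active = mean activation across triplicate tests above the threshold derived from the earlier primary screen, cut at about 5.5% in these data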;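 note: 0% = DMSO only wells and 100% = 3 µM Δ7-dafachronic acid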
# hgDAF12 conf = H. glycines DAF-12 receptor agonists, confirmation, cell-based, luminescence, HEK293, GAL4-LBD fusion | 3,300 compounds, 80% hits | shares compounds with hgDAF-12 ag | activation, % at 6.8 µM | HEK293 GAL4-hgDAF12 luciferase reporter, agonist mode; percent of butyrate response;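 active = mean activation over triplicate wells above the hit cutoff derived from the earlier primary screen, cut at about 11% in these data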;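 note: 0% = DMSO low control and 100% = 2 mM sodium butyrate high control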
# LXRb DAF12 ctr = LXR agonists, Gal4 luciferase reporter, confirmation, counter-screen for hgDAF-12 agonist project, cell-based, luminescence, HEK293, H. glycines campaign; activation, % at 6.8 µM; 3,300 tested, under 10 active; 24 h; shares compounds with hgDAF-12 ag;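 active = mean activation of the triplicate above a set limit carried over from the primary screen, none filed active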
# Active calls of the source: *; x = no result given.
SMILES,hgDAF-12 ag,SMARCA2 act,DAX1 inh-1,hcDAF12 agonist,DAX1 inh-2,ssDAF12 agonist,LXR ag,hcDAF12 conf,hgDAF12 conf,LXRb DAF12 ctr
CCc1nnc(NS(=O)(=O)c2ccc(N=Cc3c(C)[nH]n(-c4cccc(Cl)c4)c3=O)cc2)s1,-3,-1,0,-1,0,0,x,x,x,x
Cc1cc(C)c2c(N)c(C(=O)Nc3ccc(F)cc3)sc2n1,14*,1,3,8.8*,3,0,2,16*,24*,1
N/C(=N\OC(=O)c1cc(Cl)ccc1Cl)c1ccccn1,18*,5,3,17*,-1,2.2*,2,16*,21*,1
COc1cccc(C2C=C(c3ccc(Br)s3)Nc3ncnn32)c1OC (stereo not given),x,x,x,x,0,x,x,x,x,x
O=c1c2ccccc2nnn1CSc1ccc2ccccc2n1,0,5,0,1,1,-2,x,x,x,x
COc1ccc(-c2nc3ccccc3o2)cc1OC,8,5,1,4,0,-1,x,x,x,x
COc1ccc2cc(C(=O)N3CCc4ccccc43)[nH]c2c1,19*,2,3,14*,3,1.6*,2,13*,24*,1
CCc1ccc(-c2cn(-c3nc(C)cc(C)n3)c(=N)o2)cc1,-1,0,-1,-1,-1,-2,x,x,x,x
CC(C)c1ccc(NC(=O)c2snc3ccc(Cl)cc23)cc1,20*,4,3.8*,11*,3,2.7*,1,12*,17*,1
Cc1cc(C)nc(Nc2nc3ccccc3s2)n1,17*,4,4.5*,14*,1,0,2,15*,19*,1
COc1ccc2nc(NC(=O)c3cnccn3)sc2c1,15*,0,3.6*,8.6*,0,1.1*,1,5,15*,1
Cc1cc2nc(-c3cccnc3SCC(=O)NCc3ccco3)[nH]c2cc1C,14*,5,2,11*,-1,1.3*,1,9.1*,25*,1
COc1ccc(/C=C2\SC(N3CCc4ccccc4C3)=NC2=O)cc1,-2,-1,1,1,0,-1,x,x,x,x
O=C(C[C@@H]1C/C=C\C[C@H](Cc2ccc(F)cc2)C(=O)OCCNC1=O)NCCO,-2,-1,0,0,0,-1,x,x,x,x
Cc1ccc(/C(=N/Nc2ncnc3ccccc23)C(=O)O)cc1,18*,3,3.7*,17*,3,1.9*,0,6.3*,12*,0
